Laboratory results: PubChem BioAssay (NCATS)
Results filed as inconclusive are left out. Calls of active or inactive are those of the source. The call rests on the fitted dose curve; in most records, active means well fitted cell-killing curve with a large enough effect; inconclusive means small, poorly fitted or top-dose-only effect, or effect the other way; inactive means no such curve, though single readings can be large or run the other way.
Potency means the concentration at half of the fitted maximal effect.

Test: Quantitative High-Throughput drug screen in 47 multiple myeloma cell lines against the NCATS MIPE library collection: VP6_DJ cell viability assay (AID 1919867); further: nearly all actives have a fitted effect of over 40% in size
Settings: ATP luminescence, 48 h; series mostly up to 45.8 µM
From the text: PI: Beverly A. Mock Ph.D.
Laboratory of Cancer Biology and Genetics,
Center for Cancer Research, National Cancer Institute,
National Institute of Health, Bethesda, Maryland
Drug resistance and disease progression are common in multiple myeloma (MM) patients, underscoring the need for new therapeutic combinations. […] We hypothesized that effective combinations would reduce MYC expression and enhance p16 activity. […] These preclinical data identify potentially useful drug combinations for evaluation in drug-resistant MM and reveal potential mechanisms of combined drug sensitivity.
Described herein is the primary MIPE qHTS used to cherrypick compounds. Validated compounds were then further tested for potential synergistic activiy.
[1] Peat TJ, Gaikwad SM, Dubois W, Gyabaah-Kessie N, Zhang S, Gorjifard S, Phyo Z, Andres M, Hughitt VK, Simpson RM, Miller MA, Girvin AT, Taylor A, Williams D, D'Antonio N, Zhang Y, Rajagopalan A, Flietner E, Wilson K, Zhang X, Shinn P, Klumpp-Thomas C, McKnight C, Itkin Z, Chen L, Kazandijian D, Zhang J, Michalowski AM, Simmons JK, Keats J, Thomas CJ, Mock BA. Drug combinations identified by high-throughput screening promote cell cycle transition and upregulate Smad pathways in myeloma. Cancer Lett. 2023 Aug 1;568:216284. doi: 10.1016/j.canlet.2023.216284. Epub 2023 Jun 24. PMID: 37356470; PMCID: PMC10408729.
SEQUENCE No. (e.g., 1, 2, 3, etc.); […] (e.g., Cells, Incubation, Reagent, etc.); VALUE and DESCRIPTION.
1; Cells; 5 uL; white, solid bottom 1536-well Greiner assay plate.
2; Compounds; 23 nL; Kalypsis pin tool (Wako USA) equipped with a 1536-well pin head to transfer to the assay plates.
3; Incubation; 48 hours; 37C incubation.
4; Reagent;5uL; CellTiter Glo (Promega).
5; Detector; 425V; Luminescence; Viewlux PerkinElmer.
NOTES (numbers refer to Sequence numbers above)
1. The cell-based screening methods employed in this study were like those previously published. Briefly, the corresponding myeloma cell lines were screened in 1,536-well plates with 500 cells, 5-uL per well for inhibition of cell viability (assessed by measuring ATP levels with CellTiterGlo).
2. NCATS MIPE 4.0 library of approved and investigational drugs were added using the Kalypsis pin tool. Wells treated with DMSO only for 100% viability and media only for 0% viability were used as controls.
3. The assay plates were covered and incubated for 48 hours in a 37C, 5% CO2 incubator with controlled humidity.
4. After 48 hours, CellTilter-GloTM luminescent substrate mix (Promega) reagent was added to the assay plate and plates we incubated for 5 min at room temperature.
5. Signal was measured as median relative luminescence units on a ViewLux (PerkinElmer) multiplate reader.
[1] Heske CM, Davis MI, Baumgart JT, Wilson K, Gormally MV, Chen L, Zhang X, Ceribelli M, Duveau DY, Guha R, Ferrer M, Arnaldez FI, Ji J, Tran HL, Zhang Y, Mendoza A, Helman LJ, Thomas CJ. Matrix Screen Identifies Synergistic Combination of PARP Inhibitors and Nicotinamide Phosphoribosyltransferase (NAMPT) Inhibitors in Ewing Sarcoma. Clin Cancer Res. 2017 Dec 1;23(23):7301-7311. doi: 10.1158/1078-0432.CCR-17-1121. Epub 2017 Sep 12. PMID: 28899971; PMCID: PMC6636827.
For `CC1=C(CO)C(=O)O[C@@H]([C@@H](C)[C@H]2CC[C@H]3[C@@H]4C[C@H]5O[C@]56[C@@H](O)C=CC(=O)[C@]6(C)[C@@H]4CC[C@]23C)C1`, the Potency was 166 nM (active).
For `O=c1c2ccccc2nc2n1CCc1c-2[nH]c2ccccc12`, the Potency was “inactive”.
For `Cc1cn2c(-c3cn[nH]c3)cnc2c(Nc2ccc(C(=O)N3CCNCC3)cc2F)n1`, the Potency was 8330 nM (active).
For `O=C(Nc1nc2cccc(-c3ccc(CN4CCS(=O)(=O)CC4)cc3)n2n1)C1CC1`, the Potency was 18700 nM (active).
In the case of `CC(C)c1cc(C(=O)N2Cc3ccc(CN4CCN(C)CC4)cc3C2)c(O)cc1O`, the Potency is reported as 148 nM (active).
In the case of `CCC[C@H](NC(=O)C(C#N)=Cc1cccc(Br)n1)c1ccccc1`, the Potency is reported as 2090 nM (active).
In the case of `CCNC(=O)Nc1ccc2ncc(Nc3ccc(C)cc3)nc2n1`, the Potency is reported as 662 nM (active).
In the case of `O=C(C=Cc1cccc(S(=O)(=O)Nc2ccccc2)c1)NO`, the Potency is reported as 855 nM (active).
With `CC(C)c1cc(-c2n[nH]c(=O)n2-c2ccc3c(ccn3C)c2)c(O)cc1O` the Potency was 20.9 nM (active).
In the case of `CC(C)C[C@H](NC(=O)CNC(=O)c1cc(Cl)ccc1Cl)B(O)O`, the Potency is reported as 37.2 nM (active).
For `CC(C)=CCCC(C)=CCCC(C)=CCSc1ccccc1C(=O)O`, the Potency was 1870 nM (active).
In the case of `CC(=O)c1c(C)c2cnc(Nc3ccc(N4CCNCC4)cn3)nc2n(C2CCCC2)c1=O`, the Potency is reported as 18700 nM (active).
With `CCN1CCN(CC(=O)Nc2ccc(-c3cccc4c(=O)cc(N5CCOCC5)oc34)c3sc4ccccc4c23)CC1` the Potency was 469 nM (active).
For `CCn1cc(-c2ccnc3[nH]c(-c4cccc(CN(C)C)c4)cc23)c(-c2ccc(NC(=O)N(C)C)cc2)n1`, the Potency was 1480 nM (active).
In the case of `Cc1nc(N)ncc1-c1nc(N2CCOCC2)c2sc(C(C)(C)O)cc2n1`, the Potency is reported as 935 nM (active).
With `CCCCc1nc2cc(C=CC(=O)NO)ccc2n1CCN(CC)CC` the Potency was 10.5 nM (active).
In the case of `COc1ccc2c(c1)CC[C@@H](CN(C)CC(=O)O)[C@H]2c1ccccc1`, the Potency is reported as 1870 nM (active).
In the case of `NC1(Cc2ccc(Cl)cc2)CCN(c2ncnc3[nH]ccc23)CC1`, the Potency is reported as 3720 nM (active).
With `C=CC(=O)Nc1cccc(Oc2nc(Nc3ccc(N4CCN(C)CC4)cc3OC)ncc2Cl)c1` the Potency was 18.7 nM (active).
In the case of `c1ccc2c(CCNc3ccc(Nc4ccncc4)cc3)c[nH]c2c1`, the Potency is reported as 23500 nM (active).
With `COc1c(OCCCN2CCOCC2)ccc2c3n(c(=NC(=O)c4cnc(N)nc4)nc12)CCN3` the Potency was 457 nM (active).
For `COc1cc2c(Nc3ccc(NC(=O)c4ccccc4)cc3)ncnc2cc1OCCCN1CCOCC1`, the Potency was 14800 nM (active).
For `O=C(c1cncc(Br)c1)N1CCC(N2CCCC2)CC1`, the Potency was “inactive”.
For `COc1ccc(C(=O)CC2(O)C(=O)Nc3c(Cl)ccc(Cl)c32)cc1` (stereo not given), the Potency was 2960 nM (active).
In the case of `CNC(=O)c1cc(Oc2ccc(NC(=O)Nc3cc(C(C)(C)C)nn3-c3ccc4ncccc4c3)c(F)c2)ccn1`, the Potency is reported as 4690 nM (active).
For `CC(=O)Nc1sc2c(c1-c1nc3ccccc3s1)CNC2`, the Potency was 11800 nM (active).
In the case of `CN1c2cc(O)c(N=NC(N)=O)cc2CC1S(=O)(=O)O` (stereo not given), the Potency is reported as “inactive”.
With `CCCCOc1c(C(=O)c2c(F)cc(C)cc2F)cnc2n[nH]cc12` the Potency was 3320 nM (active).
For `C[C@@H]1CN(CC(=O)Nc2ccc3c(c2)Cc2cccc(-c4cc(=O)cc(N5CCOCC5)o4)c2S3)C[C@H](C)O1`, the Potency was 16600 nM (active).
With `CCOc1cc2ncc(C#N)c(Nc3ccc(F)c(Cl)c3)c2cc1NC(=O)C=CCN(C)C` the Potency was 4690 nM (active).
In the case of `C[C@@H](Oc1cc(-c2cnn(C3CCNCC3)c2)cnc1N)c1c(Cl)ccc(F)c1Cl`, the Potency is reported as 4180 nM (active).
In the case of `Cc1[nH]nc2ccc(-c3cncc(OC[C@@H](N)Cc4ccccc4)c3)cc12`, the Potency is reported as 833 nM (active).
In the case of `CN(C)c1nc(Cc2ccc(NC(=O)c3ccc4ccccc4c3)cc2)nc(Cl)c1CC(=O)O`, the Potency is reported as “inactive”.
In the case of `COc1cccc(Nc2c(C(N)=O)cnc3c(C)cc(S(=O)(=O)c4cccc(C(=O)N(C)C)c4)cc23)c1`, the Potency is reported as “inactive”.
For `O=C(O)CO.[NH2-].[NH2-].[Pt+2]`, the Potency was “inactive”.
For `CCCCN1CCC(CNC(=O)c2c3n(c4ccccc24)CCCO3)CC1`, the Potency was 10500 nM (active).
With `Nc1nc(-c2nn(Cc3ccccc3F)c3ncccc23)nc(N)c1N1CCOCC1` the Potency was 3720 nM (active).
In the case of `Cc1cc(Nc2cc(NC(=O)c3c(Cl)cccc3Cl)ccn2)nc(N)n1`, the Potency is reported as 1660 nM (active).
With `C=CC(=O)Nc1cc2c(Nc3ccc(F)c(Cl)c3)ncnc2cc1C#CC(C)(C)N1CCN(C)CC1` the Potency was 833 nM (active).
For `CCc1c2c(nc3ccc(O)cc13)-c1cc3c(c(=O)n1C2)COC(=O)[C@]3(O)CC`, the Potency was 662 nM (active).
